# Where “and” joins values, the source holds several entries; their conditions need not be identical. Equal values may be shown once. Inconclusive results are not listed. For some of these results: Measured potencies and affinities stand elsewhere. Calls of active or inactive are those of the source. Unless noted, no stated cut-off is given here; in the data, active means parasite load remaining mostly below about 12% (no sharp cut-off); inactive means mostly above about 10%.
# Columns and labels:
# [1] = P. berghei load reduction in hepatocytes – cell-based, HepG2, luciferase luminescence, HepG2 viability, primary screen (AID 624349);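 further: 100% = mean of DMSO negative control wells on the same plate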; details: P. berghei liver stage in HepG2, luciferase luminescence, concentration not given here; parasite load remaining: stronger effect = lower value; viability: measured here: HepG2 viability without parasites
# [2] = EMT-state selective cytotoxicity in co-culture – imaging, PC-3E GFP, TEM4-18 mCherry, primary screen (AID 1345086;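 active means compounds killing one labelled cell type while sparing the other, by normalised counts and ratio limits, not self-fluorescent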;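 on all read-outs here: cells exposed to compound for 72 h before imaging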;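 on red/green cell ratio (normalised): normalised mesenchymal count divided by normalised epithelial count so high means epithelial killing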); details: PC-3E GFP / TEM4-18 mCherry co-culture, imaging cell counts, at 1 µM; for red/green cell ratio (normalised): actives lie on both sides, counts scaled to control wells, 1 = unselective
# [3] = viability loss with induced miR-34 in A549 – imaging, A549 dox-inducible miR-34, nuclei and caspase counts, primary screen (AID 1347080;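 active means compounds whose cell count with miR-34 switched on is under 0.7 times the count with it off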); details: A549 miR-34 inducible, Hoechst nuclei count, 48 h
# [4] = target: NAD(+) hydrolase SARM1 (Homo sapiens) (UniProt Q6SZW1); test: blocking NAD cleavage by SARM1 SAM-TIR – cell lysate, NAD-Glo luminescence (AID 1508614;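 active means compound whose remaining NAD level is above about 45 nM, limit read from the data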); details: SAM-TIR HEK293T lysate NADase, at 1 µM, stronger effect = higher value
# [5] = target: Mitogen-activated protein kinase 7 (Homo sapiens) (UniProt Q13164); test: Gal4-ERK5 driven luciferase induction – cell-based, HTS, primary screen (AID 1508626;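 active means luciferase signal above three times the same-plate solvent-only control wells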;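 further: luciferase driven by Gal4-ERK5 fusion binding five Gal4 sites before minimal TATA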); details: HeLa Gal4-ERK5 transactivation, 18 h, at 5 µM, stronger effect = higher value
# [6] = blockers of polyQ-driven CASP3 activation – cell-based (AID 1583); details: polyglutamine-induced caspase-3 activation, cell assay; stronger effect = higher value;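 tested at 10 µM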
# [7] = yeast 75Q aggregation reduction – 75Q-TubU reporter (AID 1593); details: Yeast 75Q polyglutamine aggregation reporter
# [8] = restoration of touch response, mutant HTT neurons – whole organism, C. elegans mechanosensory neurons, N-terminal huntingtin (AID 1599); details: C. elegans polyQ-huntingtin mechanosensory neurons, stronger effect = higher value
# [9] = blockers of cytochrome c efflux from mitochondria – biochemical, purified mitochondria (AID 1603); details: stronger effect = lower value;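 further: mouse liver mitochondria challenged with calcium chloride; signal normalized to the plate average as 100%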
# [10] = polyglutamine aggregate formation blockers (AID 1604); details: polyglutamine-induced protein aggregation inhibition assay; stronger effect = higher value; tested at 2.5 µM
# [11] = glutamate transport activators, MN-1 cells, MN-1 cell line (AID 1612); details: MN-1 motor neuron cells, stronger effect = higher value;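 further: tested at 1 µM final; 0% = mean of DMSO vehicle wells on each plate; positive means more glutamate uptake than control and negative means less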
# [12] = GFP-Q80 aggregate reduction, neuronal-like cells, cell-based, NGF-treated PC12, GFPQ80 (AID 1614); details: PC12 NGF-treated GFP-polyQ80 inclusion reduction;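 further: lower means fewer inclusions and 0 means no inclusions at all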
# [13] = 75Q-TubH aggregate inhibition, S. cerevisiae, yeast (AID 1616); details: S. cerevisiae 75Q-TubH polyglutamine aggregation suppression; stronger effect = higher value
# [14] = rescue of PC12 cells from polyQ htt toxicity – LDH release (AID 1610); details: PC12 mutant huntingtin toxicity, final LDH at 4 uM, stronger effect = lower value
# [15] = blockers of biotin-polyQ monomer incorporation into aggregates – biochemical, solid-phase synthetic aggregates, QA3 (AID 1585; call rule not given here); details: polyQ aggregate elongation; EC50: measured here: elongation inhibition potency; inhibition: at 100 µM, stronger effect = higher value
# [16] = galactose survival enhancers in mitochondrial complex I cybrids – cell-based, galactose medium, ATP luminescence, primary screen (AID 1645843;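 active means z-score of at least 1.8 in each of two replicates, scored against plate mean and spread of sample wells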;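 further: positive z means more ATP and so rescue of galactose-driven cybrid death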); details: complex I mutant cybrid cells, 72 h, stronger effect = higher value
# [17] = measured here: epithelial PC-3E GFP cell survival
# [18] = measured here: mesenchymal TEM4-18 mCherry cell survival
# [19] = stronger effect = lower value, cell number ratio, induced over uninduced
# [20] = measured here: relative caspase fold change +Dox/-Dox
# [21] = measured here: total cells with miR-34 induction, stronger effect = lower value
# [22] = measured here: total cells without miR-34 induction
# Mitogen-activated protein kinase 7 (Homo sapiens), sequence (Q13164 whole entry, looked up, the tested form may be a part): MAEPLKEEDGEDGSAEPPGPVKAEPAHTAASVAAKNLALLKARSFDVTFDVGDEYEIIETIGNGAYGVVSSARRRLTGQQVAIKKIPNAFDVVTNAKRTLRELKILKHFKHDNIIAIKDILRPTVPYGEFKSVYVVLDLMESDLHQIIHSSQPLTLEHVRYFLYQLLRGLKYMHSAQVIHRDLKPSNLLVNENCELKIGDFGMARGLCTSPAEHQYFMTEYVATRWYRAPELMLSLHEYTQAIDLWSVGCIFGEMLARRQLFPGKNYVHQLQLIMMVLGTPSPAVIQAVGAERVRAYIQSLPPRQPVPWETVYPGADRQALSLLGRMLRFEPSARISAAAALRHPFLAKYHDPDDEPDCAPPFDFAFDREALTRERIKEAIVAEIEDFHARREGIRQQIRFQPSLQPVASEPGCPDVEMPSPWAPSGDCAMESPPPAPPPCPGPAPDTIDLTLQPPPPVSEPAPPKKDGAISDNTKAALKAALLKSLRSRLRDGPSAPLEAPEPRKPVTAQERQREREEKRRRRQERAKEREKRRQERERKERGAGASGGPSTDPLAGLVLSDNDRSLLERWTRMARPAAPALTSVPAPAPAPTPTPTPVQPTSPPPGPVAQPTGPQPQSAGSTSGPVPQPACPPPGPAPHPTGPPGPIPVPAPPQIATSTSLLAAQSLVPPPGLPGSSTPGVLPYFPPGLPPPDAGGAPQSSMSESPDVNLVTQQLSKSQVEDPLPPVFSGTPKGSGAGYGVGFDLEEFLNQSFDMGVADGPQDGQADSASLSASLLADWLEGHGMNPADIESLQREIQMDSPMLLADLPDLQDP
# NAD(+) hydrolase SARM1 (Homo sapiens), sequence (Q6SZW1 whole entry, looked up, the tested form may be a part): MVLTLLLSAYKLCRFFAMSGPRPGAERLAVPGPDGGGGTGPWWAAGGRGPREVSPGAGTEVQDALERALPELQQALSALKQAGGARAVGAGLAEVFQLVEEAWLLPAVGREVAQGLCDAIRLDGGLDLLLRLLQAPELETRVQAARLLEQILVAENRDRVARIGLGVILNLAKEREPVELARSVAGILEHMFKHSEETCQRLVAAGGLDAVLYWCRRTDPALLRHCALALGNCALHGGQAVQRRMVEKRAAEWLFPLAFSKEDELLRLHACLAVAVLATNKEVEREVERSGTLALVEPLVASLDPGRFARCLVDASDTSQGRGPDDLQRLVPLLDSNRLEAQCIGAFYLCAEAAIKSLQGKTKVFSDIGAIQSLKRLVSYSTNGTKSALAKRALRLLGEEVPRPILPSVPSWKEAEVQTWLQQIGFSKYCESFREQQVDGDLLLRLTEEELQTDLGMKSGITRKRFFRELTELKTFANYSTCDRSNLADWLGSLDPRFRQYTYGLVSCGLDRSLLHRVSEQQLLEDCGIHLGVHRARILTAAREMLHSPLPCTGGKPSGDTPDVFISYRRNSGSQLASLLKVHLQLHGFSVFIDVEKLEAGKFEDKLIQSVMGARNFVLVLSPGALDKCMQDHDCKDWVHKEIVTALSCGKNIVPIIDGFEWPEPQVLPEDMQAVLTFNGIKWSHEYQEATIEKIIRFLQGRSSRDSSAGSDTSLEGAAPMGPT
smiles,measurement,setting,value
C[N+](C)(C)C[C@H](O)CC(=O)[O-],parasite load remaining,[1],53.1% (inactive)
same,viability,[1],99.7%
same,red/green cell ratio (normalised),[2],1.04 (inactive)
same,normalised cell number,[2]; [17],0.94
same,normalised cell number,[2]; [18],0.98
same,fold change,[3]; [19],0.867 (inactive)
same,fold change,[3]; [20],4.08
same,cell count,[3]; [21],11500
same,cell count,[3]; [22],13200
same,remaining NAD,[4],10 nM (inactive)
same,luciferase signal,[5],32 AU (inactive)
C[C@H](CCC(=O)O)[C@H]1CCC2C3C(=O)CC4CC(=O)CC[C@]4(C)C3CC(=O)[C@@]21C (stereo not given in full),inhibition,[6],12.1%
same,score,[7],1.59
same,rescue above control,[8],-5.38
same,cytochrome c release ratio,[9],1.29
same,inhibition of aggregation,[10],91.6%
same,glutamate uptake change,[11],7.41%
same,inclusion score,[12],2
same,aggregation suppression score,[13],1.06
same,parasite load remaining,[1],101% (inactive) and 58% (inactive)
same,viability,[1],69.6% and 86.9%
same,red/green cell ratio (normalised),[2],1.22 (inactive)
same,normalised cell number,[2]; [17],1.21
same,normalised cell number,[2]; [18],1.47
same,fold change,[3]; [19],0.851 (inactive)
same,fold change,[3]; [20],1.32
same,cell count,[3]; [21],10500
same,cell count,[3]; [22],12400
Cc1onc(-c2ccccc2)c1C(=O)NC1C(=O)N2[C@@H]1SC(C)(C)[C@@H]2C(=O)O (stereo not given in full),inhibition,[6],7.8%
same,score,[7],1.09
same,rescue above control,[8],17.4
same,cytochrome c release ratio,[9],0.85
same,inhibition of aggregation,[10],-11.1%
same,glutamate uptake change,[11],-21.8%
same,inclusion score,[12],2
same,aggregation suppression score,[13],1.34
same,parasite load remaining,[1],86.3% (inactive) and 60.5% (inactive)
same,viability,[1],72.2% and 86.2%
same,red/green cell ratio (normalised),[2],0.97 (inactive)
same,normalised cell number,[2]; [17],1.16
same,normalised cell number,[2]; [18],1.12
same,fold change,[3]; [19],0.832 (inactive)
same,fold change,[3]; [20],1.09
same,cell count,[3]; [21],11300
same,cell count,[3]; [22],13500
CC(=O)Nc1ccc(S(=O)(=O)c2ccc(NC(C)=O)cc2)cc1,parasite load remaining,[1],52.4% (inactive)
same,viability,[1],147%
same,red/green cell ratio (normalised),[2],0.78 (inactive)
same,normalised cell number,[2]; [17],1.22
same,normalised cell number,[2]; [18],0.95
same,fold change,[3]; [19],0.909 (inactive)
same,fold change,[3]; [20],4.36
same,cell count,[3]; [21],10600
same,cell count,[3]; [22],11700
same,remaining NAD,[4],25 nM (inactive)
same,luciferase signal,[5],44 AU (inactive)
Nc1ncnc2c1ncn2C1O[C@H](COP(=O)(O)O)[C@@H](O)[C@H]1O (stereo not given in full),inhibition,[6],5.37%
same,score,[7],1.5
same,rescue above control,[8],1.04
same,cytochrome c release ratio,[9],0.86
same,inhibition of aggregation,[10],92.6%
same,glutamate uptake change,[11],-13.1%
same,inclusion score,[12],2
same,aggregation suppression score,[13],1.2
same,parasite load remaining,[1],124% (inactive) and 48.3% (inactive)
same,viability,[1],75.9% and 108%
same,red/green cell ratio (normalised),[2],0.96 (inactive)
same,normalised cell number,[2]; [17],1.18
same,normalised cell number,[2]; [18],1.13
same,fold change,[3]; [19],0.861 (inactive)
same,fold change,[3]; [20],1.84
same,cell count,[3]; [21],11700
same,cell count,[3]; [22],13600
CC(C)CC1C(=O)N2CCC[C@H]2C2(O)O[C@](NC(=O)C3C=C4c5cccc6[nH]c(Br)c(c56)C[C@H]4N(C)C3)(C(C)C)C(=O)N12 (stereo not given in full),inhibition,[6],2.51%
same,score,[7],1.5
same,rescue above control,[8],6.29
same,cytochrome c release ratio,[9],4.55
same,inhibition of aggregation,[10],72.4%
same,normalised LDH release,[14],0.995
same,glutamate uptake change,[11],-22%
same,inclusion score,[12],2.5
same,aggregation suppression score,[13],1.46
same,parasite load remaining,[1],49.3% (inactive) and 20% (inactive)
same,viability,[1],70.8% and 87%
same,red/green cell ratio (normalised),[2],1.32 (inactive)
same,normalised cell number,[2]; [17],0.91
same,normalised cell number,[2]; [18],1.21
same,fold change,[3]; [19],0.852 (inactive)
same,fold change,[3]; [20],1.96
same,cell count,[3]; [21],9430
same,cell count,[3]; [22],11100
COc1ccc(C[C@H](N)C(=O)N[C@@H]2[C@@H](CO)OC(n3cnc4c(N(C)C)ncnc43)[C@@H]2O)cc1 (stereo not given in full),inhibition,[6],52.2%
same,score,[7],1.68
same,rescue above control,[8],-10.3
same,cytochrome c release ratio,[9],1.17
same,inhibition of aggregation,[10],54%
same,normalised LDH release,[14],1
same,glutamate uptake change,[11],15.3%
same,aggregation suppression score,[13],1.32
same,parasite load remaining,[1],54.7% (inactive) and 3.3% (inactive)
same,viability,[1],40.9% and 70.7%
same,red/green cell ratio (normalised),[2],1 (inactive)
same,normalised cell number,[2]; [17],0.94
same,normalised cell number,[2]; [18],0.94
same,fold change,[3]; [19],1.05 (inactive)
same,fold change,[3]; [20],1.45
same,cell count,[3]; [21],385
same,cell count,[3]; [22],366
O=C(O)CC(O)(CC(=O)O)C(=O)O,parasite load remaining,[1],61.3% (inactive)
same,viability,[1],186%
same,red/green cell ratio (normalised),[2],1 (inactive)
same,normalised cell number,[2]; [17],1.06
same,normalised cell number,[2]; [18],1.06
same,fold change,[3]; [19],0.829 (inactive)
same,fold change,[3]; [20],6.46
same,cell count,[3]; [21],11100
same,cell count,[3]; [22],13400
same,remaining NAD,[4],10 nM (inactive)
same,luciferase signal,[5],52 AU (inactive)
CC1(C)O[C@@H]2CC3C4C[C@H](F)C5=CC(=O)C=CC5(C)C4C(O)CC3(C)[C@]2(C(=O)CO)O1 (stereo not given in full),inhibition,[6],7.08%
same,score,[7],1.24
same,rescue above control,[8],14.2
same,cytochrome c release ratio,[9],1.01
same,inhibition of aggregation,[10],73%
same,normalised LDH release,[14],0.689
same,glutamate uptake change,[11],41.4%
same,inclusion score,[12],2
same,aggregation suppression score,[13],0.735
same,parasite load remaining,[1],131% (inactive) and 75.5% (inactive)
same,viability,[1],60.7% and 91.7%
same,red/green cell ratio (normalised),[2],1.23 (inactive)
same,normalised cell number,[2]; [17],1.12
same,normalised cell number,[2]; [18],1.38
same,fold change,[3]; [19],0.878 (inactive)
same,fold change,[3]; [20],1.79
same,cell count,[3]; [21],7120
same,cell count,[3]; [22],8110
C#C[C@]1(O)CCC2C3CCc4cc(O)ccc4C3CC[C@@]21C (stereo not given in full),inhibition,[6],15.5%
same,EC50,[15],129 µM
same,inhibition,[15],58.5% (active)
same,score,[7],0.67
same,rescue above control,[8],-11.3
same,cytochrome c release ratio,[9],1.15
same,inhibition of aggregation,[10],38.1%
same,glutamate uptake change,[11],-12.7%
same,aggregation suppression score,[13],0.484
same,parasite load remaining,[1],88.3% (inactive) and 66.4% (inactive)
same,viability,[1],76.2% and 99.2%
same,red/green cell ratio (normalised),[2],0.98 (inactive)
same,normalised cell number,[2]; [17],1.1
same,normalised cell number,[2]; [18],1.07
same,fold change,[3]; [19],1.12 (inactive) and 1.01 (inactive)
same,fold change,[3]; [20],1.15 and 1.03
same,cell count,[3]; [21],5370 and 6100
same,cell count,[3]; [22],4780 and 6050
same,z-score,[16],-0.545 (inactive)
COC(=O)C1[C@H]2C[C@H]3c4[nH]c5ccccc5c4CCN3C[C@@H]2CC[C@@H]1O (stereo not given in full),inhibition,[6],-35.1%
same,score,[7],1.22
same,rescue above control,[8],15.8
same,cytochrome c release ratio,[9],0.69
same,inhibition of aggregation,[10],9.99%
same,glutamate uptake change,[11],-7.18%
same,inclusion score,[12],2
same,aggregation suppression score,[13],1.41
same,parasite load remaining,[1],81.2% (inactive) and 40.6% (inactive)
same,viability,[1],73.2% and 95.3%
same,red/green cell ratio (normalised),[2],1.01 (inactive)
same,normalised cell number,[2]; [17],1.03
same,normalised cell number,[2]; [18],1.04
same,fold change,[3]; [19],0.924 (inactive)
same,fold change,[3]; [20],3.3
same,cell count,[3]; [21],12100
same,cell count,[3]; [22],13100
CO[C@@]1(NC(=O)CSCC#N)C(=O)N2C(C(=O)O)=C(CSc3nnnn3C)CSC21 (stereo not given in full),inhibition,[6],20.8%
same,score,[7],1.29
same,rescue above control,[8],-0.81
same,cytochrome c release ratio,[9],0.56
same,inhibition of aggregation,[10],33.3%
same,glutamate uptake change,[11],-5.52%
same,inclusion score,[12],2
same,aggregation suppression score,[13],1.5
same,parasite load remaining,[1],99.4% (inactive) and 54.5% (inactive)
same,viability,[1],73% and 111%
same,red/green cell ratio (normalised),[2],0.89 (inactive)
same,normalised cell number,[2]; [17],1.07
same,normalised cell number,[2]; [18],0.95
same,fold change,[3]; [19],0.923 (inactive)
same,fold change,[3]; [20],3.61
same,cell count,[3]; [21],12200
same,cell count,[3]; [22],13200
